Results taken from PubChem BioAssay AID463173 (ICCB-Longwood Screening Facility, Harvard Medical School, 2010).
In all, about 52,000 compounds went through this assay and about 4,300 (8.3%) were called active. The full list was thinned out, with actives kept by preference. Values without a mark were called inactive. Cut-off read from the data, not from the text of the source: active = survival mostly below about 52% (no sharp cut-off); inactive = mostly above about 56%.

These compounds were tested on DeltatarO mutant (assay: S. aureus survival, RN4220 and DeltatarO strains – OD600, teichoic acid synthesis inhibitors, primary screen (AID 463173)). Details: S. aureus RN4220 wild type/DeltatarO growth, OD600, 18 h, hits give low values, screened at 18.75 µg/mL (by protocol).

Compound	survival
Cc1ccc(CCNC(=O)c2c(C)oc3nc(C)nc(N4CCOCC4)c23)cc1	106%
Cc1cccc(C)c1OCc1nc2c3cnn(-c4ccccc4Br)c3ncn2n1	69%
CCN(Cc1ccccc1)C(=O)Cn1c(=O)n(-c2cccc(C)c2)c(=O)c2c1c1cc(OC)ccc1n2C	59%
Cc1nc(N2CCCC2)c2c(C(=O)N3CCN(c4cc(Cl)ccc4C)CC3)c(C)oc2n1	102%
O=C(NCc1ccccc1)c1ccc(NC(=O)c2nsc3ccccc23)cc1	61%
Cc1ccc(C(=O)CSc2nc3cc(C(=O)NC4CCCC4)ccc3c(=O)n2CC2CCCO2)c(C)c1 (centres undefined)	91%
CCOC(=O)c1c(NC(=O)c2nc(SCC)ncc2Cl)sc2c1CCCC2	91%
CCOc1ccc(NC(=O)CCC(=O)N2CCSc3ccccc32)cc1	75%
N#CC(C#N)=Cc1ccc(-c2ccc3c(c2)COC3=O)o1	90%
COc1ccc(Nc2oc(/C=C/c3ccc(OC)c(OC)c3)nc2C#N)cc1	73%
COc1cccc(-c2nc(SCc3cc(=O)c4cc(Cl)ccc4[nH]3)n[nH]2)c1	94%
Cc1cccc(OCCSc2nnc(-c3cccs3)o2)c1	58%
CCN1CCCC1CNC(=O)Nc1c[nH]c2ccc(C)cc2c1=O (centres undefined)	102%
Cc1nc2ccc(S(=O)(=O)CCC(=O)Nc3ccc(C(C)C)cc3)cc2s1	50%
Cc1cccc(C)c1OCCn1c(C2CC(=O)N(c3cccc(Cl)c3)C2)nc2ccccc21 (centres undefined)	57%
CC(=O)N1CCc2nc3sc(C(=O)Nc4ccc(Cl)cc4F)c(N)c3c(C(F)(F)F)c2C1	75%
COC(=O)c1ccccc1NC(=O)Cn1nnc2sc(-c3ccccc3)cc2c1=O	52%
CCCCNc1nc2c(S(=O)(=O)c3ccc(Br)cc3)nnn2c2ccsc12	74%
COc1ccccc1NC(=O)c1c(NC(=O)Cc2ccccc2)sc2c1CCC(C(C)(C)C)C2 (centres undefined)	126%
CCOC(=O)c1[nH]c(C)c(C(=O)NCc2ccc(F)cc2)c1C	79%
Cn1c(=O)oc2cc(S(=O)(=O)CCC(=O)N3CCN(c4cccc(Cl)c4)CC3)ccc21	81%
Cc1nc(-c2cccc(S(=O)(=O)N3CCC(C(=O)NCc4ccccc4)CC3)c2)no1	109%
CCOC(=O)c1cccc(NC(=O)Cn2c(=O)c3cccn3c3ccccc32)c1	100%

Compound	survival
CCCNC(=O)CSc1nc(-c2ccccc2)cc(C(F)(F)F)n1	77%
Cc1cc(Br)ccc1NC(=O)c1coc(=O)c2ccccc12	90%
C=CCNC(=O)CN1CCC(n2c(C)nc3cc(C(F)(F)F)ccc32)CC1	95%
CCN(CC)C(=O)CSc1nc(-c2ccccc2)cc(-c2ccc(OC)cc2)c1C#N	45% (active)
CC(Oc1ccccc1)C(=O)Nc1nnc(S(=O)(=O)N2CCCCCC2)s1 (centres undefined)	50%
CCOc1ccccc1CNC(=O)c1ccc2nc(CCc3ccccc3)oc2c1	83%
CC(=O)Nc1ccc(S(=O)(=O)NCC2CCC(C(=O)NCc3ccccc3)CC2)cc1 (centres undefined)	71%
CCOC(=O)c1ccc(NC(=O)c2cn(-c3ccccc3)nc2-c2ccc(C)cc2)cc1	57%
COc1ccc(CCNC(=O)CSCc2nc(-c3cccc(C)c3)oc2C)cc1OC	66%
COc1ccc(CCNC(=O)CCc2c(C)nc3cc(-c4ccccc4OC)nn3c2C)c(OC)c1	54% (active)
COc1cc(Cl)c(NS(=O)(=O)c2ccc3c(c2)CC(C)N3C(=O)C2CCC2)c(OC)c1 (centres undefined)	80%
COc1cc(S(=O)(=O)n2ccnc2C(C)C)ccc1Br	55%
Cc1cccc(CC(=O)NCCc2csc(-c3ccc(C(F)(F)F)cc3)n2)c1	101%
Cc1cccc(N2CCN(C3(c4ccccc4)C(=O)c4ccccc4C3=O)CC2)c1C	79%
COc1ccccc1NC(=O)c1cnn(-c2ccccc2)c1-n1cccc1	93%
Cc1ccc(N(CC(=O)N2CCN(c3cccc(C)c3C)CC2)S(=O)(=O)c2c(C)nn(C)c2C)cc1	75%
CSc1ncc(C(=O)Nc2ccccc2C(F)(F)F)c(-c2ccccc2)n1	117%
COc1ccc(CCNC(=O)C2CCCN(c3nc4c(C)cc(C)cc4s3)C2)cc1OC (centres undefined)	81%
CCc1ccc(OCC(=O)Nc2ccc3c(c2)c2ccccc2n3CC)c(Br)c1	6% (active)
COC(=O)c1ccccc1NC(=O)Cn1c(=O)n(CCC(=O)NCc2ccccc2OC)c(=O)c2ccccc21	82%
CC(NC(=O)c1ccc2c(c1)N(Cc1ccc(Cl)cc1)C(=O)CS2)c1ccccc1 (centres undefined)	48% (active)
CCOC(=O)CSc1nc2cc3c(cc2c(=O)n1CCCC(=O)NCCc1ccc(OC)c(OC)c1)OCO3	-2% (active)
COc1ccc(NC(=O)CSc2nc3ccccc3n2CC(=O)NCc2ccc(F)cc2)cc1	-5% (active)

Compound	survival
CCOC(=O)CNc1nnc(SCC(=O)OCC)[nH]c1=O	71%
CC(=O)OC(COc1ccccc1)Cn1cnc2cc(C)c(C)cc21 (centres undefined)	140%
CCOc1ccc(CCNC(=O)CCSCc2cccc(Cl)c2)cc1OCC	81%
COc1cccc(-c2cc(C(=O)Nc3c(C)nn(Cc4ccccc4Cl)c3C)no2)c1	34% (active)
Cc1ccc(OCC(=O)OCc2cc(=O)n3nc(-c4cccs4)sc3n2)cc1C	102%
CC(=O)Nc1ccccc1-c1nc2ccccc2n(CC(=O)c2ccc(C)c(C)c2)c1=O	104%
CCn1c(C(=O)NCc2cc(Br)ccc2OC)cc2oc3ccccc3c21	67%
COc1ccc(NC(=O)Cn2c(C)cc3ccccc3c2=O)c(OC)c1	59%
COc1ccc2c(CNCCc3cccs3)c(C(=O)O)n(Cc3ccccc3C)c2c1	94%
Cc1ccc(CNc2nc3ccccc3n3c(C)nnc23)cc1	88%
Cc1ccc(C)c(NC(=O)/C(C#N)=C/c2ccc(C(C)C)cc2)c1	66%
Cc1cccc(Cn2c(-c3cccs3)nc3ccccc32)c1	2% (active)
O=S(=O)(NCCc1csc2nc(-c3ccc(Cl)cc3)nn12)c1cccs1	84%
CCOC(=O)c1cnc2c(ccc3ccccc32)c1Nc1ccccc1O	69%
Cc1c(Cl)cccc1Nc1nc(N)nc(CSc2nc3ccccc3s2)n1	24% (active)
CCOc1ccc(NS(=O)(=O)c2ccc3[nH]cc(C(=O)N(C)C4CCCCC4)c(=O)c3c2)cc1	76%
Cc1ccc(Cl)cc1NC(=O)C(=O)NCCc1sc(-c2ccc(F)cc2)nc1C	90%
Cc1ccn2c(Nc3ccc(F)cc3)c(-c3ccccn3)nc2c1	105%
Cc1ccc(C(=O)Nc2cccc(OCc3cc(=O)n4c5c(sc4n3)CCCC5)c2)cc1	118%
c1ccc(N2CCN(c3ccccc3)C2c2cccs2)cc1	67%
O=C(CCCn1c2ccccc2c(=O)c2ccccc21)Nc1cccc(Cl)c1	27% (active)
COc1ccc(CCNC(=O)CSc2nc3ccccc3nc2Cc2ccc(C)cc2)cc1OC	35% (active)
O=C(NC1CCCC1)c1ccc(CSc2nc3ccncc3n2Cc2ccc(F)cc2)cc1	68%

Compound	survival
COc1ccc(OCC2CNC(=O)O2)cc1 (centres undefined)	61%
Cc1cc(NC(=O)c2cccs2)cc(-c2nc3cc(Cl)ccc3o2)c1O	79%
CC(C(=O)Nc1cccc(N)c1)n1nnc2ccccc21 (centres undefined)	65%
O=C1CC(c2ccccc2)Cc2[nH]c(=O)c(C(=O)Nc3cccc(Cl)c3)cc21 (centres undefined)	8% (active)
Cc1ccc(NC(=O)C2CCCN(c3ncnc4c3nc3n4CCCCC3)C2)cc1F (centres undefined)	92%
CCOC(=O)Cn1c(=O)c2c(nc(N3CCOCC3)n2Cc2ccccc2)n(C)c1=O	43% (active)
Cc1ccc(CNS(=O)(=O)c2ccc3[nH]c4c(c3c2)CCCC4)cc1	84%
CCN(C(=O)CSc1nc2ccccc2n1CC(=O)N1CCCC(C)C1)c1ccccc1 (centres undefined)	109%
O=C(Nc1ccc(F)c(F)c1)C(c1ccccc1)N1Cc2ccccc2C1=O (centres undefined)	102%
CCC(=O)Nc1ccccc1-c1nc2ccccc2n(CC(=O)c2ccc(C)c(C)c2)c1=O	33% (active)
CCc1nn(CC(=O)Nc2ccc(N(CC)CC)cc2C)c(=O)c2cc3sccc3n12	77%
CCN(CC)c1ncnc2c1cnn2-c1cc(Cl)ccc1C	-5% (active)
COc1ccc(/C=C/c2nc(C#N)c(NCCc3ccc(OC)c(OC)c3)o2)cc1OC	95%
COc1ccc(C2CC(=O)Nc3c2c(=O)[nH]c2nc4ccccc4n32)cc1OC (centres undefined)	133%
CC(C)Nc1nc(NC(N)=O)nc(NC(C)C)n1	104%
O=C(O)/C=C/C(=O)Nc1ccc(-c2nc3ccccc3o2)cc1	74%
CCOC(=O)N1CCN(C(=O)CN(c2cc(C)ccc2OC)S(=O)(=O)c2ccc(C)cc2)CC1	87%
CCOc1cccc(NC(=O)CSc2ncc(-c3ccc(Cl)cc3)[nH]2)c1	39% (active)
Cc1cccc(OCC(=O)N(Cc2ccc(N(C)C)cc2)Cc2ccco2)c1C	42% (active)
O=C(NC1CCN(Cc2nnnn2Cc2ccc3c(c2)OCO3)CC1)c1ccccc1F	91%
